Screens from PubChem.
This is a sample that favours compounds with a hit; in the whole collection about 19% have one here.
DT40 TDP1 CPT = growth inhibition of DT40 Tdp1-/-;hTDP1 cells with camptothecin (screen for TDP1 inhibitors); chicken DT40 Tdp1-/-;hTDP1 cells + 20 nM CPT, ATP luminescence, 48 h; Potency, µM (series often up to 46.2 µM), inactives show at the highest dose activity change, negative = growth inhibition, hits mostly inhibitors; 420,000 tested, 12% active; AID 686979; further: potency means the concentration at half of the fitted maximal effect; nearly all actives have a fitted effect of over 55% in size
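Chicken DT40 Tdp1-/- cells stably complemented with human TDP1 were seeded at 400 cells/well in medium containing 20 nM camptothecin, exposed to pin-transferred compounds, and grown at 37 °C for at least 48 hr. Viability was read as ATP luminescence.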
DT40 TDP1 no CPT = qHTS for Inhibitors of human tyrosyl-DNA phosphodiesterase 1 (TDP1): qHTS in cells in absence of CPT; DT40 Tdp1-/- hTDP1 cells, no CPT, ATP luminescence, 48 h; Potency, µM (doses to about 46.2 µM), without a hit: at the highest dose activity change, negative = growth inhibition, most hits filed as inhibitors; 420,000 tested, 15% active; AID 686978, 2013; further: potency means the concentration at half of the fitted maximal effect; nearly all actives have a fitted effect of over 55% in size
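Seeded 400 DT40-hTDP1 cells/well (vehicle DMSO, no 20 nM CPT); pinned compounds; ≥48 hr at 37 °C; CellTiter-Glo luminescence as viability measure.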
IL-1B inflam inh = inhibitors of inflammasome signaling (IL-1 beta secretion); activity change, % at 57.5 µM; 360,000 tested, 4.7% active; THP-1 LPS/ATP IL-1B secretion, AlphaLISA, 16 h; hits give low values; in the data active means activity change below about -50%; inconclusive means mostly about -30% to -49%
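Secreted IL-1B measured by AlphaLISA bead assay after 16 h compound exposure of THP-1 cells; compounds (final up to 57.5 uM) added 1 h before LPS (250 ng/mL) and ATP (1.25 mM) stimulation; lower signal means less secretion.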
HT1080-NT tox = kills 2HG-producing HT-1080-NT fibrosarcoma cells; Potency, µM (titrated, usually from 46.1 µM), inactives show top-dose activity, negative = less viability, most hits filed as cytotoxic; 360,000 tested, 1.6% active; HT-1080-NT fibrosarcoma viability, CellTiter-Glo ATP luminescence, 48 h; AID 686970;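 further: NT is the 2HG producing partner of a matched IDH1 knockdown line; potency means the concentration at half of the fitted maximal effect; 0% = DMSO-treated cells and -100% = media-only wells without cells; nearly all actives have a fitted effect of over 55% in size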
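Read-out is CellTiter-Glo luminescence after 10 minutes at room temperature, following 48 hours' compound treatment of HT-1080-NT cells (750 cells/well, RPMI, 5% FBS, 37 degrees C).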
HT1080 IDH1KD tx = toxicity to HT-1080 IDH1 knockdown cells (counter line) | HT-1080 IDH1 knockdown viability, ATP luminescence, 48 h | Potency, µM (series often up to 46.1 µM), without a hit: top-dose activity, negative = toxicity, hits mostly cytotoxic | 360,000 tested, 2% active | AID 686971;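 further: potency means the concentration at half of the fitted maximal effect; 0% = DMSO wells and -100% = cell-free medium wells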
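Using the IDH1-knockdown HT-1080 line run in the same batch and compound series as the NT line, viability after 48 h at 37 °C was determined by CellTiter-Glo luminescence and expressed as % activity.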
ELG1 repair inh = blocks ELG1-dependent DNA repair in HEK293T cells. HEK293T ELG1-luciferase reporter, luminescence, 16 h; DNA damage induced by 5-fluorouridine. 330,000 tested, 2.3% active. Potency, µM (highest dose often 46.1 µM), inactives show top-dose activity change, negative = inhibition, actives largely listed as inhibitors. AID 504467; further: potency means the concentration at half of the fitted maximal effect; nearly all actives have a fitted effect of over 55% in size
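Reporter activity after DNA damage by 5-fluorouridine is monitored. Compound-treated cells incubate 16 hr at 37 °C, then ONE-Glo is added for 30 min before luminescence reading.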
* hit, by the source's call; ? = inconclusive; / = no result given. Unless noted, the call rests on the fitted dose curve; in most records, active means well fitted curve in the direction sought with a large enough effect; inconclusive means small, poorly fitted or top-dose-only effect, or another doubt; inactive means no such curve, though single readings can be large; an effect the other way counts as inactive or inconclusive. Unless noted, on the % scale 0 is the no-effect control and ±100 the full control effect.

SMILES	DT40 TDP1 CPT	DT40 TDP1 no CPT	IL-1B inflam inh	HT1080-NT tox	HT1080 IDH1KD tx	ELG1 repair inh
CCN1CCN(C(c2ccccc2)c2sc3nc(-c4ccco4)nn3c2O)CC1 (stereo not given)	-2%	-5%	/	/	/	/
COc1ccc2[nH]c(C)c(CCNC(=S)Nc3cc(C)ccc3C)c2c1	8.2µM*	9.2µM*	4	-17%	1%	6%
CCN(CC(=O)NCc1cccs1)S(=O)(=O)c1ccc(F)c(F)c1F	-8%	-28%	-14	-5%	1%	0%
Cc1coc2c(C)c3oc(=O)c(CC(=O)NCc4ccccc4)c(C)c3cc12	5.8µM*	4.6µM*	/	/	/	/
CCOc1ccc(CCN2C(=S)N([C@@H](Cc3ccc(O)cc3)CN3CCC[C@@H]3CN3C(=S)NC[C@@H]3Cc3ccc(O)cc3)C[C@@H]2Cc2ccc(O)cc2)cc1	?	?	-57*	26µM*	21µM*	/
CCN(CC)c1ccc(CNc2nc3ccccc3n2CCN2CCCCC2)cc1	4.6µM*	?	-105*	16µM*	?	2%
CCn1c(=O)n(-c2ccc(F)cc2)c(=O)c2sc3ccccc3c21	1%	-3%	/	/	/	/
Cc1ccc(NC(=O)c2ncn(CC(=O)NCc3ccc4[nH]ccc4c3)n2)cc1C	?	-29%	-4	1%	-1%	?
COc1cc2c(O)c3c(c(-c4ccc5c(c4)OCO5)c2cc1OC)C(=O)OC3	1.8µM*	3.3µM*	-19	2.5µM*	2.5µM*	?
CN(C)C(=O)c1ccc(-c2nc(NC3CCNCC3)c3ccccc3n2)cc1	-4%	-7%	/	/	/	/
C=CC[C@@H](Cc1ccc(F)cc1)C(=O)OC[C@@H]1CCCN1C(=O)[C@H](CC=C)CC(=O)N(CCO)Cc1ccccc1	?	18µM*	-61*	-20%	-7%	?
CN(CC(=O)Nc1ccc(Cl)c(Cl)c1)C(=O)CNC(=O)Cc1ccccc1	21µM*	13µM*	?	-6%	10%	0%
CCOC(=O)C1CCN(C(=O)CCc2nnc3ccc(N4CCC(C)CC4)nn23)CC1	18µM*	?	0	-2%	6%	-7%
C=CCOc1ccc(C2NC(=O)c3ccccc3O2)cc1 (stereo not given)	-6%	-8%	-15	24%	16%	5%
CSc1ccccc1C(=O)Nc1cc2c(cc1C(=O)O)OCCCO2	1%	1%	-12	7%	1%	3%
O=C(c1ccc(NC(=S)Nc2ccc(Cl)c(Cl)c2)cc1)N1CCCC1	?	?	-99*	-19%	-22%	?
COc1ccc(-c2nc(CSCC(=O)N3CCN(c4ccccc4)CC3)c(C)o2)cc1	10µM*	10µM*	/	/	/	/
O=C(NCc1cccc(F)c1)c1ccc(CS(=O)c2ccccc2Cl)o1 (stereo not given)	16µM*	23µM*	/	/	/	/
Cc1ccc(SCC(=O)OCC(=O)N(C)C2CCS(=O)(=O)C2)cc1C (stereo not given)	4%	?	0	9%	0%	20%
C[C@@]12C(=O)Nc3ccc(F)cc3C(=O)N1[C@H]1c3cc(Cl)ccc3OC[C@@H]1[C@@H]2c1ccccc1	?	?	?	?	?	-20%
O=c1cc(CO)[nH]nc1CO	8%	-3%	27	-1%	0%	/
CN(CCOc1ccccc1)C(=O)c1ccc(OC2CCN(C(=O)C3CC3)CC2)cc1	?	18µM*	4	?	-29%	?
O=C(Nc1sc2c(c1C(=O)NCCCO)CCCC2)c1ccccc1	-27%	-25%	-69*	-5%	-13%	?
CC(=O)Nc1ccc(NS(=O)(=O)c2cccc3nonc23)cc1	-3%	1%	18	-1%	11%	14%
N#CC(C(=O)NCc1ccccc1)c1nc2ccccc2nc1N1CCCC1 (stereo not given)	?	?	9	-1%	-9%	8%
SMILES	DT40 TDP1 CPT	DT40 TDP1 no CPT	IL-1B inflam inh	HT1080-NT tox	HT1080 IDH1KD tx	ELG1 repair inh
FC(F)C(F)(F)Oc1cccc(Nc2nccn3c(-c4cccc5cccnc45)cnc23)c1	26µM*	23µM*	-20	-17%	?	/
C=CC[n+]1cccc2cccc(O)c21	-17%	-20%	/	/	/	/
CCCCOc1ccccc1NC(=O)Cn1c(-c2cncs2)nc2ccccc21	23µM*	?	/	/	/	/
O=C(Nc1ccncc1)c1ccc(NS(=O)(=O)c2cccc(F)c2)cc1	?	21µM*	35	5%	-11%	-21%
Cc1cccc(CCNC(=O)Cn2ncc3c([nH]c4ccccc43)c2=O)c1	-15%	19%	16	-5%	16%	0%
Cc1ccc(S(=O)(=O)NCC2CCC(C(=O)NC3CCCCC3)CC2)cc1 (stereo not given)	1%	-8%	28	-9%	-1%	8%
CC(=O)c1c(C)[nH]c(C(=O)NNC(=O)c2ccc(Br)cc2)c1C	15%	?	0	-5%	0%	12%
O=C(CCCc1ccccn1)c1cccc2ccccc12	-20%	-30%	-4	-1%	-4%	/
COc1ccccc1N1C(=O)CC(Sc2nccc(C)n2)C1=O (stereo not given)	?	-21%	-3	-2%	0%	2%
O=C(Nc1ccc(Br)cc1)c1cccc(N2C(=O)C3C4CCC(C4)C3C2=O)c1 (stereo not given)	?	29µM*	?	-12%	-14%	16µM*
O=C(c1ccc(CS(=O)c2ccccc2Cl)o1)N1CCN(c2ccccc2F)CC1 (stereo not given)	1.3µM*	1.3µM*	/	/	/	/
COc1ccc(CNC(=O)C(=O)Nc2ccc(OC)cc2OC)cc1	-9%	-15%	/	/	/	/
CN(C)c1ccc(/C=C/c2nc3ccccc3s2)c(Cl)c1	?	14µM*	/	/	/	/
CC1=NN(c2ccc(Cl)cc2)C(=O)C1C(c1cccc(O)c1)c1c(C)[nH]n(-c2ccc(Cl)cc2)c1=O (stereo not given)	?	?	0	16µM*	?	1%
Cc1ccc(-n2c(C)cc(C(=O)NS(=O)(=O)c3ccc(C)cc3)c2C)cc1	-19%	?	7	-6%	-4%	?
